A selection: hits, their analogues and other compounds. The true share with any hit is near 2.8%.
Pol eta inh – inhibitors of human DNA polymerase eta; Potency, µM (series often up to 114 µM), for inactives: top-dose activity change, negative = inhibition, most hits filed as inhibitors; 390,000 compounds, 1.2% hits; recombinant Pol eta, fluorescent DNA replication assay; Q9Y253; also: potency is read from the fitted curve at half-maximal effect; % is scaled to controls: 0 for no effect and ±100 for the full control effect
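Pol eta (10 nM) was preincubated with compounds for 15 min at room temperature, after which fluorescent replication substrate (50 nM final) was added to start the reaction. Fluorescence was read kinetically at 0 and 10 min.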
WRN inhibitor – WRN helicase (human) inhibition | Potency, µM (titrated, usually from 114 µM), without a hit: at the top dose activity change, negative = inhibition, most hits filed as inhibitors | WRN helicase unwinding, fluorescent forked duplex, kinetic | 360,000 compounds, 0.46% hits | Q14191 | AID 651768; also: potency is read from the fitted curve at half-maximal effect; % is scaled to controls: 0 for no effect and ±100 for the full control effect; nearly all actives have a fitted effect of over 55% in size
Target sequence (Q14191 whole entry, looked up): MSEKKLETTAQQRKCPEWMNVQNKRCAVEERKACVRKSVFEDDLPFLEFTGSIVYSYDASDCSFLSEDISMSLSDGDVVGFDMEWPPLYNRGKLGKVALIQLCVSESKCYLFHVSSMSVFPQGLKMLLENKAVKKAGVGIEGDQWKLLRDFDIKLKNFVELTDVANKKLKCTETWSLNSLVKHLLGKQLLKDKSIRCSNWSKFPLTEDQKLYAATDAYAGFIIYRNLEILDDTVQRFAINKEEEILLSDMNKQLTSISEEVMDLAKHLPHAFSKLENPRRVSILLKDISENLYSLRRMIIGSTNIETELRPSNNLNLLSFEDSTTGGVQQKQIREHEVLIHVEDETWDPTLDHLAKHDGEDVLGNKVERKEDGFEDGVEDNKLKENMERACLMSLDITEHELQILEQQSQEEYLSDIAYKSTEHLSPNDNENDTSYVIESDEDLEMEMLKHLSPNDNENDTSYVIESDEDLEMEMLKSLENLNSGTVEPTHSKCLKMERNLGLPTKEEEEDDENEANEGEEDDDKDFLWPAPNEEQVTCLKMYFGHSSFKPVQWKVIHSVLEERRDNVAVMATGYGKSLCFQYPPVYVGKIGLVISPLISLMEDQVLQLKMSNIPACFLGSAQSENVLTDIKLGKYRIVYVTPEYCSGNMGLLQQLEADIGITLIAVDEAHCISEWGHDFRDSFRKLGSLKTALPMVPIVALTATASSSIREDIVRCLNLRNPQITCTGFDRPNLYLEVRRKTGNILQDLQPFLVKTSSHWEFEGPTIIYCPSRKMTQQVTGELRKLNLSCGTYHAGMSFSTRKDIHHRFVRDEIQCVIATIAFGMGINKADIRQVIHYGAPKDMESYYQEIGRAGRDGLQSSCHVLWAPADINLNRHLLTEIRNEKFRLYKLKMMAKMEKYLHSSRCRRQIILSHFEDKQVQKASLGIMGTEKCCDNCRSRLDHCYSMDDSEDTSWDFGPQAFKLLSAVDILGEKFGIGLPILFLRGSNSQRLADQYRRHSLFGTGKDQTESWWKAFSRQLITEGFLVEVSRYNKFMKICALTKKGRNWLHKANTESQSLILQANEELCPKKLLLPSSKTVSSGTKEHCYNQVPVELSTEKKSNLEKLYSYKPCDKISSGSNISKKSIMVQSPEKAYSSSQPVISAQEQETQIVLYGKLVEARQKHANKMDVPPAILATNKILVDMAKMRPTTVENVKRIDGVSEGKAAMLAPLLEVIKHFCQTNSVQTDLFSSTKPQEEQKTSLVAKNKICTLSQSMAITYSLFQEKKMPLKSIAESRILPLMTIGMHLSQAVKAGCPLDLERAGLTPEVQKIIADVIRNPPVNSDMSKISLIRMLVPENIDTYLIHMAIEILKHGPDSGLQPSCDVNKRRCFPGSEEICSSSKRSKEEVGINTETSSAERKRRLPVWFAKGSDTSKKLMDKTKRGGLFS
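WRN at 20 nM final was preincubated with compound for 15 min at room temperature; reaction started with 100 nM forked duplex oligonucleotide carrying fluorophore and quencher plus 2 mM ATP (final). Unwinding followed kinetically by red fluorescence (ex 525/em 598 nm).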
PI5P4Ka inh – blocks human PI5P4K alpha kinase activity. PI5P4Kalpha enzyme, ADP-Glo luminescence, 60 min; hits give low values. max response, %. 330,000 compounds, 1.2% hits. P48426; active = max response of -50% or lower; inconclusive = between -30% and -50%; inactive = -30% or higher; also: value at the top dose of about 77 µM; % is scaled to controls: 0 for no effect and ±100 for the full control effect
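PI5P4Kalpha ADP-Glo assay; 5 microM ATP final; 60 min RT reaction; HEPES pH 7.4/EGTA/CHAPS, 5% DMSO; controls lacking substrate or enzyme; luminescent end-point.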
POLI inh – DNA polymerase iota (human) inhibition | Q9UNA4 | Pol iota fluorescent replication assay, 10 min | Potency, µM (highest dose often 115 µM), for inactives: at the top dose activity, negative = inhibition, most hits filed as inhibitors | 390,000 compounds, 1% hits; also: potency is read from the fitted curve at half-maximal effect
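Pol iota at 10 nM preincubated 15 min with compounds at room temperature; reaction started with fluorescent substrate, 50 nM final. Fluorescence read kinetically at 0 and 10 min; buffer-only wells as negative control.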
Pol kappa inh – DNA polymerase kappa (human) inhibition. Q9UBT6. purified Pol kappa, fluorescent DNA synthesis assay, 10 min. Potency, µM (doses to about 107 µM), for inactives: top-dose activity, negative = inhibition, hits mostly inhibitors. 400,000 compounds, 0.53% hits. AID 588579; also: potency is read from the fitted curve at half-maximal effect; % is scaled to controls: 0 for no effect and ±100 for the full control effect
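Pol kappa 10 nM + cpd, 15 min RT; start w/ substrate 50 nM final; fluorescence kinetic read, 0 and 10 min. Neg ctrl: buffer, no enzyme.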
Pol beta inh – inhibitors of human DNA polymerase beta; 340,000 compounds, 1.3% hits; Pol beta primer extension/strand displacement, fluorescence kinetic; Potency, µM (series often up to 114 µM), inactives show at the highest dose activity change, negative = inhibition, actives largely listed as inhibitors; also: potency is read from the fitted curve at half-maximal effect; % is scaled to controls: 0 for no effect and ±100 for the full control effect
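Kinetic readout of DNA synthesis with strand displacement by Pol beta. Compound and 10 nM enzyme sit 15 min at room temperature; 50 nM substrate starts the reaction, read immediately and at 10 min.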
Active calls of the source: *; ! = not confirmed by another sample; [ ] = remark or other dose. Unless noted, calls follow the shape of the dose curve; as a rule, active = well fitted curve in the direction sought with a large enough effect; inconclusive = small, poorly fitted or top-dose-only effect, or another doubt; inactive = no such curve, though single readings can be large; an effect the other way counts as inactive or inconclusive.

For CC(NC(=O)Nc1ccc(O)cc1)(C(F)(F)F)C(F)(F)F the results were Pol eta inh -8%, WRN inhibitor -2%[57.1 µM], PI5P4Ka inh 18, POLI inh 11µM*, Pol kappa inh -21% and Pol beta inh -1%.
Screening N#C/C(=C/c1ccc(Cl)cc1)c1nc(-c2ccc(Br)cc2)cs1 returned Pol eta inh -11%, POLI inh inconclusive, Pol kappa inh -24% and Pol beta inh -8%.
`CC1=NN(c2cccc(F)c2)C(=O)/C1=C/c1ccc(N(C)C)cc1` gave Pol eta inh 1%, WRN inhibitor -4%, PI5P4Ka inh -1, POLI inh 144%, Pol kappa inh -2% and Pol beta inh 15%.
Screening CC[C@@H](C(=O)[C@@H](C)[C@@H](O)[C@H](C)CCc1ccc(C)c(O)c1C(=O)O)[C@H]1O[C@](CC)([C@H]2CC[C@](O)(CC)[C@H](C)O2)C[C@@H]1C returned Pol eta inh -27%, WRN inhibitor -25%, PI5P4Ka inh inconclusive, POLI inh inconclusive, Pol kappa inh -17% and Pol beta inh 22µM*.
For CCOc1ccc(C(=O)NC(=S)Nc2cc(C)ccn2)cc1[N+](=O)[O-] the results were Pol eta inh -7%, WRN inhibitor 0%, PI5P4Ka inh -4, POLI inh inconclusive, Pol kappa inh -4% and Pol beta inh 32µM*.
Screening O=C(CN1C(=O)NC2(CCCCC2)C1=O)N1CCN(S(=O)(=O)c2ccccc2)CC1 returned Pol eta inh -3%, WRN inhibitor -3%[57.1 µM], PI5P4Ka inh 1, POLI inh 15%, Pol kappa inh 6% and Pol beta inh -3%.
CC(/C=C/C1[C@H](C)C[C@H](O[C@@H]2O[C@H](CO)[C@@H](O)[C@H](O)[C@H]2O)CC1(C)C)O[C@H]1O[C@H](CO)[C@@H](O)[C@H](O)[C@H]1O (some centres undefined) was read as Pol eta inh -10%, WRN inhibitor 5%, PI5P4Ka inh 13, POLI inh -13% and Pol kappa inh 8%.
`CC1(C)CC(=O)C=C(Nc2ccc(C(=O)O)cc2)C1` gave Pol eta inh 7%, WRN inhibitor -4%, PI5P4Ka inh -6, POLI inh 4%, Pol kappa inh -4% and Pol beta inh 13%.
Screening Cc1cc(C)cc(NC(=O)Cn2nnc(C(=O)NCc3ccc4c(c3)OCO4)c2N)c1 returned Pol eta inh inconclusive, WRN inhibitor -25%, PI5P4Ka inh -2, POLI inh inconclusive, Pol kappa inh inconclusive and Pol beta inh inconclusive.
CCCCNC(=O)CCC(=O)NNc1nc2ccccc2c2nc(-c3ccccc3)nn12 was read as Pol eta inh 6%, WRN inhibitor -7%, PI5P4Ka inh 3, POLI inh -6%, Pol kappa inh 3% and Pol beta inh 89µM*!.
`CC(=O)c1ccc(S(=O)(=O)Nc2ccc(-c3ccc(N4CCCCC4)nn3)cc2)cc1` gave Pol eta inh 79µM*, POLI inh inconclusive, Pol kappa inh -15%[60.1 µM] and Pol beta inh inconclusive.
Cc1cc(C)c(S(=O)(=O)Nc2ccc(-c3ccc(N4CCCCC4)nn3)cc2)cc1C was read as Pol eta inh -9%, POLI inh -4%, Pol kappa inh -12%[60.1 µM] and Pol beta inh inconclusive.
`O=c1cc(-c2ccc(F)cc2F)[nH]c2ccc(F)cc12` gave Pol kappa inh -13%.
CSc1ccc(C2C(C#N)=C(N)Oc3cc4c(cc32)OCO4)cc1 (centres undefined) was read as Pol eta inh -4%, WRN inhibitor -6%[11.6 µM], POLI inh -21%, Pol kappa inh 89µM* and Pol beta inh 6%.
For N#C/C(=C\c1ccc(O)c(O)c1)C(=O)Nc1ccccc1 the results were Pol eta inh 13µM*!, WRN inhibitor inconclusive, PI5P4Ka inh -22, POLI inh 56µM*, Pol kappa inh inconclusive and Pol beta inh -2%[57.1 µM].
Screening Cc1ccc(S(=O)(=O)CCC(=O)Nc2sccc2C(N)=O)cc1 returned Pol eta inh 28µM*, WRN inhibitor -16%, PI5P4Ka inh inconclusive, POLI inh inconclusive and Pol kappa inh inconclusive.
`COc1cc2c(cc1OC)C(COc1ccccc1OC)N(C(=O)c1ccc(S(=O)(=O)N3CCCC3)cc1)CC2` (centres undefined) gave Pol eta inh -13%, POLI inh -2%, Pol kappa inh 4%[60.1 µM] and Pol beta inh -3%.
CCN(CC)S(=O)(=O)c1ccc(NC(=O)c2nn(C)c3c2CSc2ccccc2-3)cc1 was read as Pol eta inh -8%, POLI inh 16%, Pol kappa inh -3% and Pol beta inh -22%.
Screening O=C(O)c1cc(N/N=C/c2ccncc2)ccc1Cl returned Pol eta inh 4%, WRN inhibitor -14%, PI5P4Ka inh -25, POLI inh 13%, Pol kappa inh -14% and Pol beta inh 5%.
O=[N+]([O-])c1cc(Cl)cc(/C=N/Nc2nc3ccccc3s2)c1O was read as Pol eta inh 6%, WRN inhibitor 6%[57.1 µM], PI5P4Ka inh 12, POLI inh 47%, Pol kappa inh -15% and Pol beta inh inconclusive.
`COC(=O)C1=C(C)N(c2ccc(C)c(C)c2)/C(=C/c2ccco2)C1=O` gave Pol eta inh -3%, WRN inhibitor inconclusive, PI5P4Ka inh inconclusive, POLI inh inconclusive, Pol kappa inh -21% and Pol beta inh 22µM*.
CCC(Sc1nc2cc(OC)c(OC)cc2c(=O)n1CCc1ccc(Cl)cc1)C(=O)NCCOC (centres undefined) was read as Pol eta inh -17%, POLI inh 21%, Pol kappa inh -1%[60.1 µM] and Pol beta inh -1%.
CCOc1cc(C=O)cc(N=Nc2cccc([N+](=O)[O-])c2)c1O was read as Pol eta inh -14%, WRN inhibitor 2%, PI5P4Ka inh -28, POLI inh 23%, Pol kappa inh -23% and Pol beta inh -1%.
Cc1noc(/C=C/c2ccco2)c1S(=O)(=O)N1CCC(C(=O)N2CCc3ccccc3C2)CC1 was read as Pol eta inh inconclusive, WRN inhibitor -22%, POLI inh 45µM*, Pol kappa inh -35% and Pol beta inh -111%.
Screening Cc1nnc(NC(=O)CSc2nnc3c(n2)[nH]c2ccccc23)s1 returned Pol eta inh 11%, POLI inh -22%, Pol kappa inh -7% and Pol beta inh 14%.
Cc1ccc2c(=O)cc(C(=O)N(Cc3ccc(C(C)(C)C)cc3)C3CCS(=O)(=O)C3)oc2c1 (centres undefined) was read as Pol eta inh -10%, POLI inh -1%, Pol kappa inh -11% and Pol beta inh -25%.
Screening O=C(NNC(=O)c1cc2cc3ccccc3nc2s1)c1cccc(C(F)(F)F)c1 returned Pol eta inh inconclusive, WRN inhibitor -35%, PI5P4Ka inh -25, POLI inh inconclusive, Pol kappa inh inconclusive and Pol beta inh 22µM*.

Source: PubChem BioAssay
